# Assay outcomes: PubChem, National Center for Advancing Translational Sciences (NCATS)
# NPC1 prom act – NPC1 promoter activation; actives 2.4% (n = 320,000); Potency, µM (highest dose often 9.22 µM), without a hit: at the highest dose activation, usual class: activators; Huh7 NPC1 promoter luciferase reporter, 24 h; AID 485313; note: % of control where 0% means no effect; nearly all actives have a fitted effect of over 60% in size
#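 In 1536-well qHTS, Huh7 cells harboring an NPC1 promoter–luciferase construct received compound for 24 h; activation was quantified by luminescence following luciferase reagent addition.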
# Rab9 prom act – activators of Rab9 promoter | actives 2.8% (n = 320,000) | Huh7 Rab9 promoter-luciferase reporter, luminescence, 24 h | Potency, µM (highest dose often 9.22 µM), inactives show at the highest dose activation, negative = inhibition, usual class: activators; note: % of control where 0% means no effect; nearly all actives have a fitted effect of over 60% in size
#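 Luminescence from Amplite-detected luciferase (10 minutes, ambient) reports Rab9 promoter activation. Before that, stable Rab9-luciferase Huh7 cells (1500/well, reduced-serum OP-MEM I plus 10% FBS) were exposed to compound for 24 hours at 37C.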
# FLuc modulator – counter-screen for miR-21 project: firefly luciferase inhibitors or activators. P08659. purified FLuc, Km substrates, luminescence inhibition. Potency, µM (doses to about 57.5 µM), inactives show at the highest dose activity change, negative = inhibition, most hits filed as inhibitors. actives 6.9% (n = 360,000);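 note: plate controls were vehicle for no effect and reference inhibitor for full effect; nearly all actives have a fitted effect of over 55% in size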
# Target sequence (P08659 whole entry, looked up): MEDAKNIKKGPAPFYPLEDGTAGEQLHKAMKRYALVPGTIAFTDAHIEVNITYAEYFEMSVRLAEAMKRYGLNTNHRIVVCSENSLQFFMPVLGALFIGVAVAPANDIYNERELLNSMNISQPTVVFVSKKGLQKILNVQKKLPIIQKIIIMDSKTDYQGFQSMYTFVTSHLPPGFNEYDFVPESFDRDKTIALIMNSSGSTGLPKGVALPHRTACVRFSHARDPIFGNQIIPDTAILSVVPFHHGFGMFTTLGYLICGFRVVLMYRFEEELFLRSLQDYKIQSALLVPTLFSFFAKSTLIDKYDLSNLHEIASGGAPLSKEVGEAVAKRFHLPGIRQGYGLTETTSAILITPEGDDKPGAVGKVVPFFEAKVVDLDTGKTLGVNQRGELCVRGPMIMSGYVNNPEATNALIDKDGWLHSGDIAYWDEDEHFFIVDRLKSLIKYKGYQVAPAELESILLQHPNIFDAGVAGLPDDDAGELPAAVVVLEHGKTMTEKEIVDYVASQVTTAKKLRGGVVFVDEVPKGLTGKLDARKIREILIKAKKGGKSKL
#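 Biochemical qHTS of compounds, final roughly 60 µM downward over six points, against 10 nM purified firefly luciferase using Km concentrations of substrates (10 uM D-luciferin, 10 uM ATP) in Tris acetate pH 7.5 buffer; luminescence output.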
# Luc counter – Kinase-Glo luciferase inhibition (counter-screen); Q27757; Potency, µM (top dose mostly 38.3 µM), for inactives: at the highest dose activity change, negative = inhibition, actives largely listed as inhibitors; Kinase-Glo luciferase, ATP luminescence, 8 min; actives 0.28% (n = 200,000); AID 1379; note: % is set by controls: 0 for no effect and ±100 for the full control effect; nearly all actives have a fitted effect of over 60% in size
#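 Kinase-Glo luciferase light output from ATP and luciferin was measured with 10 uM ATP, within the enzyme's linear range. Buffer: 50 mM imidazole pH 7.2, 50 mM KCl, 7 mM MgCl2, 0.01% Tween 20, 0.05% BSA; luminescence read after 8 min at ambient temperature.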
# SMN2 splice enh – increases expression of the SMN2 splice variant. actives 2.8% (n = 210,000). HEK293 SMN2-luciferase splicing reporter, luminescence, 30-36 h. Potency, µM (highest dose often 46.1 µM), for the others: at the top dose activity change, positive = activation, most hits filed as activators; note: % of control where 0% means no effect; nearly all actives have a fitted effect of over 55% in size
#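 qHTS luciferase splicing reporter: luminescence rises when SMN2 exon 7 is included in transfected HEK293 cells. Compound exposure lasted 30-36 h at 37C, with 4.5 mM final sodium butyrate as control, followed by a ONE-Glo read.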
# ELG1 genotoxic – inducers of genotoxicity in HEK293T ELG1-luciferase cells. HEK293T ELG1-luciferase reporter, luminescence, 16 h. Potency, µM (highest dose often 46 µM), without a hit: at the top dose activity change, positive = activation, most hits filed as activators. actives 1.3% (n = 330,000). AID 504466; note: % of control where 0% means no effect; nearly all actives have a fitted effect of over 60% in size
#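 Quantitative HTS format in 1536-well plates. HEK293T ELG1-luciferase reporter cells receive test compound and are incubated 16 hr at 37 °C, 5% CO2; ONE-Glo added, 30 min room temperature, then luminescence read.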
# * hit, by the source's call; ? = inconclusive; . = no result given; [ ] = another dose, or the depositor's remark. In the library only some 7.5% were active in any assay of this set; here they are far more common. Calls come from the whole dose curve; as a rule, active = well fitted curve in the direction sought with a large enough effect; inconclusive = small, poorly fitted or top-dose-only effect, or another doubt; inactive = no such curve, though single readings can be large; an effect the other way counts as inactive or inconclusive. Potency is the fitted concentration of half-maximal effect.
SMILES,NPC1 prom act,Rab9 prom act,FLuc modulator,Luc counter,SMN2 splice enh,ELG1 genotoxic
CN(CC(=O)Nc1ccccc1Br)C(=O)CCC1CCCC1,?,?,19µM*,.,.,?
CC1CCN(S(=O)(=O)N2CCN(C(=O)c3ccc4c(c3)OCO4)CC2)CC1,5%,3%,1%,.,.,-3%
C=CCc1ccc(OCc2ccc(C(=O)Nc3ccc(NC(C)=O)cc3)o2)c(OC)c1,1.1µM*,0.4µM*,?,.,2.8µM*,12%
CCOc1cc(-c2cc(-c3ccc(N)cc3)nc(N)c2C#N)ccc1O,1%,9%,-13%,-4%,13µM*,-1%
CC(=O)C1=C(NC(=O)c2ccc(F)cc2)CC2C1C2(C)C (centres undefined),1%,13%,21µM*,-2%,-16%,-4%
O=C(CNC(=O)c1ccccn1)N/N=C/c1ccc2c(c1)OCO2,2%,-6%,?,5%,13%,-11%
COc1ccc(-n2cc(C(=O)c3ccccc3O)cn2)cc1,?,0.5µM*,0.85µM*,10µM*,?,2.3µM*
O=C(CCN1C(=O)C2C3CCC(C3)C2C1=O)Nc1ccc(F)cc1 (centres undefined),2%,-5%,3%,.,.,2%
CC(=O)c1cccc(NC(=O)CNC(=O)c2sc3ccccc3c2Cl)c1,10%,1%,-18%,.,.,?
O=C(CC(=O)c1ccccc1)Nc1cccnc1Cl,?,?,12µM*,-6%,13µM*,?
Cc1nc(Cl)sc1C(=O)Nc1ccc(C(C)(C)C)cc1,25%,-1%,11µM*,.,.,?
Cc1cccc(NS(=O)(=O)c2ccc3[nH]c(=O)ccc3c2)c1C,.,.,-6%,.,.,.
c1ccc(OCCSc2nnc3sc4ccccc4n23)cc1,0.35µM*,0.32µM*,0.43µM*,-5%,28%,?
CCNC(=O)CC1C(=O)N(c2ccccc2)C(=O)N1Cc1ccc(F)cc1 (centres undefined),.,.,-2%,.,-1%,.
Nc1ccc(-c2nc3ccc(-c4nc5ccccc5o4)cc3[nH]2)cc1,29%,26%,?,0%,4%,2%
Cc1c(C)c2ccc(OCC(=O)Nc3ccccn3)cc2oc1=O,0.89µM*,3.5µM*,0.34µM*,.,.,0.46µM*
Cn1cccc1/C=N/NC(=O)c1cccnc1,-2%,8%,?,-7%,3%,0%
COc1ccc(-c2nn(-c3ccccc3)cc2/C=C(\CC(=O)O)c2nc3ccccc3s2)cc1OC,3%,-1%,9.5µM*,0%,-5%,2%
CCN(CC)S(=O)(=O)c1cccc(C(=O)Nc2ccccc2C(=O)Nc2ccc(OC)cc2)c1,.,.,8.5µM*,.,.,.
O=C(Nc1onc2c1CCCC2)c1ccccc1,.,.,4.8µM*,.,?,.
CC1CCc2c(sc3ncn(CCO)c(=O)c23)C1 (centres undefined),?,2.5µM*,17µM*,2%,13µM*,21µM*
COc1ccccc1NC(=O)NC(=O)c1ccccc1,2.5µM*,?,1.2µM*,.,.,?
Cc1ccc(C)c(N2CCN(S(=O)(=O)c3cn(C)c(C)n3)CC2)c1,.,.,-5%,.,.,.
CC(C)(O)C#Cc1ccc(C(=O)Nc2ccc3c(c2)OCO3)s1,2.8µM*,?,8.5µM*,.,.,?
Cc1ccc2c(c1)sc(-c1ccc(N(C)C)cc1)[n+]2C,-31%,-39%,12µM*,.,.,2%
COc1cccc(C2=CC(c3ccccc3F)n3ncc(C(=O)Nc4ccc(C)cc4)c3N2)c1 (centres undefined),.,.,-1%,.,.,.
CCc1ccc(NC(=O)c2cccc(C(=O)Nc3ccc(CC)cc3)n2)cc1,9%,16%,5.4µM*,.,.,6%
C/C(N[C@@H]1CSCC1O)=C1/C(=O)CC2[C@@H]1C2(C)C (some centres undefined),.,.,.,-1%,-2%,.
